From PubChem BioAssay (NCATS)
Results filed as inconclusive are left out. Active and inactive are the calls of the source. Calls come from the whole dose curve; as a rule, active = well fitted curve in the direction sought with a large enough effect; inconclusive = small, poorly fitted or top-dose-only effect, or another doubt; inactive = no such curve, though single readings can be large; an effect the other way counts as inactive or inconclusive.

Target: Calcium and integrin-binding protein 1 (Homo sapiens) (UniProt Q99828)
Assay: Primary qHTS for Identification of Calcium Integrin Binding Protein 1 (CIB1) Competitor (AID 1508620);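 note: GST tagged CIB1 binding a fluorescein labelled alphaIIb integrin peptide tracer; top concentration of the series differs between compounds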
Settings: CIB1-GST / FITC-alphaIIb peptide fluorescence polarization; series mostly up to 57.7 µM; activity change, negative = inhibition: at the top concentration
In short: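 Fluorescence polarization competition: GST-tagged CIB1 (1 uM final) preincubated with compound 15 min at room temperature, then FITC-labelled alphaIIb peptide (100 nM final) added. After 15 min at room temperature, polarization read at Ex 480/Em 540.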
% is set by controls: 0 for no effect and ±100 for the full control effect.

Sequence of Calcium and integrin-binding protein 1 (Homo sapiens) (Q99828 whole entry, looked up): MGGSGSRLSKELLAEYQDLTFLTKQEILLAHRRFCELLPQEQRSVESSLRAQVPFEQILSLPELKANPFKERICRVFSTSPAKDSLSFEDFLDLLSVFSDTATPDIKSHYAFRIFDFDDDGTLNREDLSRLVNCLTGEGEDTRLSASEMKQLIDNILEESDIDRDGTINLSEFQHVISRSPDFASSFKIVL

SMILES	activity change, negative = inhibition	Potency
O=C(CCc1ccc(O)cc1)c1c(O)cc(O)cc1O[C@@H]1O[C@H](CO)[C@H](O)[C@H](O)[C@H]1O	1.37% (inactive)	
NC1CCC(Nc2nc(Nc3ccc(C(=O)N4CCCCC4)cc3)c3ncn(-c4cccc(F)c4)c3n2)CC1 (configuration not stated)	0.816% (inactive)	
COc1cc(O)c2c(c1)C(=O)c1cc(C)cc(O)c1C2=O	-2.81% [at 30.2 µM] (inactive)	
Clc1cc(Cl)cc(CNc2ncncc2-c2ccc3c(c2)OCO3)c1	-0.0322% (inactive)	
CC(=O)Nc1ccc([C@H](C)C(=O)Nc2ncc(C(C)C)s2)cc1		inactive
CC(C)n1cnc2c(NCCCCCCNC(=O)OC(C)(C)C)nc(NCCO)nc21	-1.67% (inactive)	
N#CC(=C(N)Sc1ccccc1N)C(C#N)=C(N)Sc1ccccc1N	-22.5% (inactive)	
C[N+]1(C)[C@@H]2CC(OC(=O)[C@H](CO)c3ccccc3)C[C@H]1[C@H]1O[C@@H]12 (some centres not stated)	-2.55% (inactive)	
CC(C)(C)C(=O)Oc1ccc2c(c1)nc(NC(=O)c1cccc([N+](=O)[O-])c1)n2CCCO	-1.84% [at 114 µM] (inactive)	
CC(C)OC(=O)CCCC=CC[C@@H]1[C@H](C=C[C@@H](O)COc2cccc(C(F)(F)F)c2)[C@H](O)C[C@@H]1O	-4.98% (inactive)	
Oc1ccc(C2=Cc3ccc(O)cc3OC2)cc1	-5.98% (inactive)	
N[C@@]1(C(=O)O)CS(=O)(=O)[C@H]2[C@H](C(=O)O)[C@H]21	3.79% (inactive)	
COc1cc(Nc2ncc(F)c(Nc3ccc4c(n3)NC(=O)C(C)(C)O4)n2)cc(OC)c1OC		inactive
O=C(O)c1ccccc1C(=O)Nc1ccc(-c2ccccc2)cc1		inactive
OC[C@H]1O[C@@H](n2cnc3c2NC=NC[C@@H]3O)C[C@H]1O	-5.68% (inactive)	
CC(C(=O)O)c1ccc(-c2ccccc2)c(F)c1 (configuration not stated)	-4.23% (inactive)	
CC=CC(=O)N(CC)c1ccccc1C	-0.476% (inactive)	
CC(C)(C)OC(=O)N[C@H]1CCCCCC=C[C@@H]2C[C@@]2(C(=O)NS(=O)(=O)C2CC2)NC(=O)[C@@H]2C[C@@H](OC(=O)N3Cc4cccc(F)c4C3)CN2C1=O	-3.43% [at 114 µM] (inactive)	

SMILES	activity change, negative = inhibition	Potency
CC=CC[C@@H](C)C(=O)[C@H]1C(=O)N[C@@H](C(C)C)C(=O)N(C)CC(=O)N(C)[C@@H](CC(C)C)C(=O)N[C@@H](C(C)C)C(=O)N(C)[C@@H](CC(C)C)C(=O)N[C@@H](C)C(=O)N[C@H](C)C(=O)N(C)[C@@H](CC(C)C)C(=O)N(C)[C@@H](CC(C)C)C(=O)N(C)[C@@H](C(C)C)C(=O)N1C	-4.26% (inactive)	
Cc1ccc(C(C)(O)c2nc3ccccc3s2)c(C)c1 (configuration not stated)	-2.47% (inactive)	
Nc1ncnc2c1nc(Cl)n2[C@@H]1O[C@H](CO)[C@@H](O)[C@@H]1O	-0.835% (inactive)	
Cc1[nH]c(C=C2C(=O)Nc3ccc(S(=O)(=O)Cc4c(Cl)cccc4Cl)cc32)c(C)c1C(=O)N1CCC[C@H]1CN1CCCC1	20.5% (inactive)	
COC[C@@H](c1ccc(C(F)(F)F)cc1)N1CCN(C2(C)CCN(C(=O)c3c(C)ncnc3C)CC2)C[C@H]1C	-3.16% (inactive)	
CO[C@H]1C[C@@H]2CC[C@@H](C)[C@@](O)(O2)C(=O)C(=O)N2CCCC[C@@H]2C(=O)O[C@H]([C@@H](C)C[C@@H]2CC[C@H](O)[C@H](OC)C2)CC(=O)[C@H](C)C=C(C)[C@@H](O)[C@@H](OC)C(=O)[C@H](C)C[C@H](C)C=CC=CC=C1C	-6.69% (inactive)	
O=C(NOCC(O)CO)c1cc(Br)c(F)c(F)c1Nc1ccc(I)cc1F (configuration not stated)	1.54% (inactive)	
COc1ncc(-c2ccc3nccc(-c4ccnnc4)c3c2)cc1NS(=O)(=O)c1ccc(F)cc1F		inactive
C=C1C(=O)OC(CCCCCCCC)C1C(=O)O (configuration not stated)	-4.39% (inactive)	
O=C1C(Cl)=C(NCCN2CCOCC2)C(=O)c2ncccc21	-6.93% (inactive)	
CC(C)(C)COc1ccc(-n2cc(C(=O)O)cn2)cc1C#N	-9.34% (inactive)	
COc1cc(N2CCC(N3CCN(C)CC3)CC2)ccc1Nc1ncc(Cl)c(Nc2ccccc2S(=O)(=O)C(C)C)n1	-6.6% (inactive)	
CCC(=O)O[C@]1(C(=O)CO)CC[C@H]2[C@@H]3CCC4=CC(=O)CC[C@]4(C)[C@@H]3CC[C@@]21C	2.56% (inactive)	
O=c1cc(CN2CCOCC2)occ1OCCCCCSc1ccnc2cc(C(F)(F)F)ccc12	-6.41% (inactive)	
O=C1NC(=O)C(=Cc2cccc(C(F)(F)F)c2)S1	-13.1% (inactive)	
CCC(=O)NC[C@H](Cc1ccc(OCCc2nc(-c3ccccc3)oc2C)cc1)NC(C)=CC(=O)c1ccc(C(F)(F)F)cc1	-4.1% (inactive)	
O=C1NC(=O)C(=Cc2ccc3c(c2)OC(F)(F)O3)S1	-15.8% (inactive)	
C[C@]12CCC3c4ccc(O)cc4CCC3C1CCC2=O (some centres not stated)	-0.982% (inactive)	

System: not listed separately
Assay: Primary qHTS for small molecule stabilizers of the endoplasmic reticulum resident proteome: Secreted ER Calcium Modulated Protein (SERCaMP) assay (AID 1508630)
Settings: SH-SY5Y GLuc-SERCaMP (Gaussia luciferase released on ER calcium loss) secretion, thapsigargin, luminescence; series mostly up to 38.4 µM; activity change, negative = inhibition: at the top concentration
In short: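 GLuc-SERCaMP-expressing SH-SY5Y cells, pretreated 16 h with compound, are challenged with thapsigargin to empty ER calcium stores; after 4 h, coelenterazine is added directly to the medium and luminescence is imaged.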

SMILES	activity change, negative = inhibition
O=C(CCc1ccc(O)cc1)c1c(O)cc(O)cc1O[C@@H]1O[C@H](CO)[C@H](O)[C@H](O)[C@H]1O	18.8% (inactive)
NC1CCC(Nc2nc(Nc3ccc(C(=O)N4CCCCC4)cc3)c3ncn(-c4cccc(F)c4)c3n2)CC1 (configuration not stated)	0% (inactive)
COc1cc(O)c2c(c1)C(=O)c1cc(C)cc(O)c1C2=O	369% [at 21.6 µM] (inactive)
Clc1cc(Cl)cc(CNc2ncncc2-c2ccc3c(c2)OCO3)c1	-29% (inactive)
CC(=O)Nc1ccc([C@H](C)C(=O)Nc2ncc(C(C)C)s2)cc1	249% (inactive)
CC(C)n1cnc2c(NCCCCCCNC(=O)OC(C)(C)C)nc(NCCO)nc21	198% (inactive)
N#CC(=C(N)Sc1ccccc1N)C(C#N)=C(N)Sc1ccccc1N	0% (inactive)
C[N+]1(C)[C@@H]2CC(OC(=O)[C@H](CO)c3ccccc3)C[C@H]1[C@H]1O[C@@H]12 (some centres not stated)	7.46% (inactive)
CC(C)(C)C(=O)Oc1ccc2c(c1)nc(NC(=O)c1cccc([N+](=O)[O-])c1)n2CCCO	-59.1% (inactive)
CC(C)OC(=O)CCCC=CC[C@@H]1[C@H](C=C[C@@H](O)COc2cccc(C(F)(F)F)c2)[C@H](O)C[C@@H]1O	9.96% (inactive)
Oc1ccc(C2=Cc3ccc(O)cc3OC2)cc1	106% (inactive)
N[C@@]1(C(=O)O)CS(=O)(=O)[C@H]2[C@H](C(=O)O)[C@H]21	0% (inactive)
COc1cc(Nc2ncc(F)c(Nc3ccc4c(n3)NC(=O)C(C)(C)O4)n2)cc(OC)c1OC	-0.513% (inactive)
O=C(O)c1ccccc1C(=O)Nc1ccc(-c2ccccc2)cc1	73.5% (inactive)
OC[C@H]1O[C@@H](n2cnc3c2NC=NC[C@@H]3O)C[C@H]1O	5.21% (inactive)
CC(C(=O)O)c1ccc(-c2ccccc2)c(F)c1 (configuration not stated)	71.8% (inactive)
CC=CC(=O)N(CC)c1ccccc1C	57.9% (inactive)
CC(C)(C)OC(=O)N[C@H]1CCCCCC=C[C@@H]2C[C@@]2(C(=O)NS(=O)(=O)C2CC2)NC(=O)[C@@H]2C[C@@H](OC(=O)N3Cc4cccc(F)c4C3)CN2C1=O	30.6% (inactive)

SMILES	activity change, negative = inhibition
CC=CC[C@@H](C)C(=O)[C@H]1C(=O)N[C@@H](C(C)C)C(=O)N(C)CC(=O)N(C)[C@@H](CC(C)C)C(=O)N[C@@H](C(C)C)C(=O)N(C)[C@@H](CC(C)C)C(=O)N[C@@H](C)C(=O)N[C@H](C)C(=O)N(C)[C@@H](CC(C)C)C(=O)N(C)[C@@H](CC(C)C)C(=O)N(C)[C@@H](C(C)C)C(=O)N1C	162% (inactive)
Cc1ccc(C(C)(O)c2nc3ccccc3s2)c(C)c1 (configuration not stated)	266% (inactive)
Nc1ncnc2c1nc(Cl)n2[C@@H]1O[C@H](CO)[C@@H](O)[C@@H]1O	-1.57% (inactive)
Cc1[nH]c(C=C2C(=O)Nc3ccc(S(=O)(=O)Cc4c(Cl)cccc4Cl)cc32)c(C)c1C(=O)N1CCC[C@H]1CN1CCCC1	0% (inactive)
COC[C@@H](c1ccc(C(F)(F)F)cc1)N1CCN(C2(C)CCN(C(=O)c3c(C)ncnc3C)CC2)C[C@H]1C	146% (inactive)
CO[C@H]1C[C@@H]2CC[C@@H](C)[C@@](O)(O2)C(=O)C(=O)N2CCCC[C@@H]2C(=O)O[C@H]([C@@H](C)C[C@@H]2CC[C@H](O)[C@H](OC)C2)CC(=O)[C@H](C)C=C(C)[C@@H](O)[C@@H](OC)C(=O)[C@H](C)C[C@H](C)C=CC=CC=C1C	-24.1% (inactive)
O=C(NOCC(O)CO)c1cc(Br)c(F)c(F)c1Nc1ccc(I)cc1F (configuration not stated)	21.6% (inactive)
COc1ncc(-c2ccc3nccc(-c4ccnnc4)c3c2)cc1NS(=O)(=O)c1ccc(F)cc1F	220% (inactive)
C=C1C(=O)OC(CCCCCCCC)C1C(=O)O (configuration not stated)	-11.7% (inactive)
O=C1C(Cl)=C(NCCN2CCOCC2)C(=O)c2ncccc21	84.8% (inactive)
CC(C)(C)COc1ccc(-n2cc(C(=O)O)cn2)cc1C#N	51.7% (inactive)
COc1cc(N2CCC(N3CCN(C)CC3)CC2)ccc1Nc1ncc(Cl)c(Nc2ccccc2S(=O)(=O)C(C)C)n1	0% (inactive)
CCC(=O)O[C@]1(C(=O)CO)CC[C@H]2[C@@H]3CCC4=CC(=O)CC[C@]4(C)[C@@H]3CC[C@@]21C	-1.36% (inactive)
O=c1cc(CN2CCOCC2)occ1OCCCCCSc1ccnc2cc(C(F)(F)F)ccc12	0% (inactive)
O=C1NC(=O)C(=Cc2cccc(C(F)(F)F)c2)S1	-11.8% (inactive)
CCC(=O)NC[C@H](Cc1ccc(OCCc2nc(-c3ccccc3)oc2C)cc1)NC(C)=CC(=O)c1ccc(C(F)(F)F)cc1	0% (inactive)
O=C1NC(=O)C(=Cc2ccc3c(c2)OC(F)(F)O3)S1	131% (inactive)
C[C@]12CCC3c4ccc(O)cc4CCC3C1CCC2=O (some centres not stated)	24% (inactive)
